For part of these data: Potency and affinity values are given separately. Active and inactive are the calls of the source.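 Rule for the calls, unless noted: active = fluorescence ratio normalized to control raised more than 50% in primary screen plus both repeat runs; inactive = the rest.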
Legend:
[1] = test system: TRPC4 beta (transient receptor potential cation channel C4), mouse; assay: TRPC4 cation channel opening, retest – cell-based, Fluo4 calcium, HEK293 TRPC4beta/mu-opioid, duplicates, 10 µM, confirmation (AID 2426); conditions: Fluo4 calcium fluorescence, at 10 µM; active compounds read high;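 for activation: percent rise of integrated ratio over buffer wells lacking compound which define 0%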
[2] = test system: transient receptor potential cation channel C4 beta (TRPC4), mouse; assay: TRPC4 cation channel opening, second retest – cell-based, second round, Fluo4, HEK293 TRPC4beta/mu-opioid, 1 µM, confirmation (AID 2461;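 active = primary screen active and over 50% activation in each of two duplicate runs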;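 for activation: 0% = wells without test compound as baseline of integrated fluorescence ratio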); conditions: Fluo4 calcium fluorescence, at 1 µM; active compounds read high
[3] = test system: TRPC4 (transient receptor potential cation channel C4 beta), mouse; assay: potentiation of DAMGO EC20 TRPC4 response – cell-based, second round, Fluo-4, HEK293 TRPC4beta/mu-opioid, 1 µM, confirmation (AID 2554;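 active = primary screen hit whose fluorescence ratio, in both repeats, exceeds the weak agonist control mean by 3 SD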); conditions: DAMGO EC20, Fluo-4 calcium flux, at 1 µM; active compounds read high
[4] = test system: TRPC4 beta (transient receptor potential cation channel C4), mouse; assay: potentiation of DAMGO EC20 TRPC4 response – cell-based, Fluo-4, HEK293 TRPC4beta/mu-opioid, confirmation (AID 2555;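 active = primary screen hit whose calcium fluorescence ratio, in both repeats, exceeds the weak agonist control mean by 3 SD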); conditions: DAMGO EC20, Fluo-4 calcium flux, at 10 µM; active compounds read high
[5] = target: Short transient receptor potential channel 4 (Mus musculus) (UniProt Q9QUQ5); assay: blockers of DAMGO-evoked TRPC4 calcium flux – cell-based, Fluo4, HEK293 TRPC4beta/mu-opioid, confirmation (AID 2636;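 active = calcium signal cut by more than 3 SD below the full-agonist control yet still positive, in both repeats and the earlier primary screen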); conditions: at 10 µM; active compounds read high
Short transient receptor potential channel 4 (Mus musculus), sequence (Q9QUQ5 whole entry, looked up): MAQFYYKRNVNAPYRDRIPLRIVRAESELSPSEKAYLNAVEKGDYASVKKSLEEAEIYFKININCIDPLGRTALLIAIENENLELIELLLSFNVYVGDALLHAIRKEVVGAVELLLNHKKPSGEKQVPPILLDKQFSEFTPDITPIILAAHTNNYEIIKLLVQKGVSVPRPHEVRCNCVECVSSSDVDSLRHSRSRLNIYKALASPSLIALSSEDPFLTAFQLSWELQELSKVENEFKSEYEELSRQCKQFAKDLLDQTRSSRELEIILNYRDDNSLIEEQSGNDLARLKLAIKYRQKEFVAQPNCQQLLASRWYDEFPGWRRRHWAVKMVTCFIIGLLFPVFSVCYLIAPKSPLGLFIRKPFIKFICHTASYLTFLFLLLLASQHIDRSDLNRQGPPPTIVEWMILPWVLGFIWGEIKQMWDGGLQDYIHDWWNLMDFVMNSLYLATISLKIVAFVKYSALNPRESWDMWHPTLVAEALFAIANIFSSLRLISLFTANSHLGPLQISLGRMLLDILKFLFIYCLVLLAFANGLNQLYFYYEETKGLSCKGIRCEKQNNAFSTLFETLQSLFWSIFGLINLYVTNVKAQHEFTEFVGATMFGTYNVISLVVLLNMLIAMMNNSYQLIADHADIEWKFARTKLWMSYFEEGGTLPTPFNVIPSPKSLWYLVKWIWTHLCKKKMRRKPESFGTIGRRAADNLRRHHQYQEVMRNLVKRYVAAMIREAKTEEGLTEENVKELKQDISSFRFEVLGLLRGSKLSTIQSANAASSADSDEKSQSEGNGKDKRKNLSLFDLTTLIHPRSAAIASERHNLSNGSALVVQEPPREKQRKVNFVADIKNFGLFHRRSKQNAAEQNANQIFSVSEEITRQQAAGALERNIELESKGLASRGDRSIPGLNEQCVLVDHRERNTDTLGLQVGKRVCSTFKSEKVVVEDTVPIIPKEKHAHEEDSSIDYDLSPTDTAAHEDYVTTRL

[6] = target: Short transient receptor potential channel 4 (Mus musculus) (UniProt Q9QUQ5); assay: blockers of DAMGO-evoked TRPC4 calcium flux – cell-based, second round, Fluo4, HEK293 TRPC4beta/mu-opioid, 1 µM, confirmation (AID 2637;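 active = calcium signal ratio cut to more than 3 SD under the fully stimulated control mean yet still positive, in both repeats and the primary screen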); conditions: at 1 µM; active compounds read high
[7] = target: Short transient receptor potential channel 4 (Mus musculus) (UniProt Q9QUQ5); assay: potentiation of DAMGO-evoked TRPC4 calcium signal – cell-based, HEK293 TRPC4/mu-opioid, Fluo-4 calcium, EC20 DAMGO, dose response (AID 434941;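 active = earlier screen potentiator hit that boosts the TRPC4 ion channel at some dose, with a dose response; inactive = no potentiation, no dose response, or not a prior hit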;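 note: calcium entry triggered by an EC20 dose of DAMGO at the co-expressed mu-opioid receptor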)
[8] = target: Short transient receptor potential channel 4 (Mus musculus) (UniProt Q9QUQ5); assay: block of DAMGO-driven TRPC4 calcium entry – cell-based, HEK293 TRPC4/mu-opioid, Fluo-4 calcium, dose response (AID 434942;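 active = primary screen inhibitor hit that blocks the TRPC4 channel at some tested dose, yielding a dose curve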)
[9] = target: Short transient receptor potential channel 6 (Mus musculus) (UniProt Q61143); assay: TRPC6 blockade by TRPC4 inhibitor hits – cell-based, HEK293, membrane potential dye, duplicate, selectivity assay for TRPC4 inhibitor project, confirmation (AID 434948;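 active = active in primary screen and both duplicates, each dropping signal beyond three positive-control SD with fluorescence still positive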); conditions: HEK293 TRPC6, membrane potential dye fluorescence, at 10 µM, stimulated with maximal-effect acetylcholine; active compounds read high
Short transient receptor potential channel 6 (Mus musculus), sequence (Q61143 whole entry, looked up): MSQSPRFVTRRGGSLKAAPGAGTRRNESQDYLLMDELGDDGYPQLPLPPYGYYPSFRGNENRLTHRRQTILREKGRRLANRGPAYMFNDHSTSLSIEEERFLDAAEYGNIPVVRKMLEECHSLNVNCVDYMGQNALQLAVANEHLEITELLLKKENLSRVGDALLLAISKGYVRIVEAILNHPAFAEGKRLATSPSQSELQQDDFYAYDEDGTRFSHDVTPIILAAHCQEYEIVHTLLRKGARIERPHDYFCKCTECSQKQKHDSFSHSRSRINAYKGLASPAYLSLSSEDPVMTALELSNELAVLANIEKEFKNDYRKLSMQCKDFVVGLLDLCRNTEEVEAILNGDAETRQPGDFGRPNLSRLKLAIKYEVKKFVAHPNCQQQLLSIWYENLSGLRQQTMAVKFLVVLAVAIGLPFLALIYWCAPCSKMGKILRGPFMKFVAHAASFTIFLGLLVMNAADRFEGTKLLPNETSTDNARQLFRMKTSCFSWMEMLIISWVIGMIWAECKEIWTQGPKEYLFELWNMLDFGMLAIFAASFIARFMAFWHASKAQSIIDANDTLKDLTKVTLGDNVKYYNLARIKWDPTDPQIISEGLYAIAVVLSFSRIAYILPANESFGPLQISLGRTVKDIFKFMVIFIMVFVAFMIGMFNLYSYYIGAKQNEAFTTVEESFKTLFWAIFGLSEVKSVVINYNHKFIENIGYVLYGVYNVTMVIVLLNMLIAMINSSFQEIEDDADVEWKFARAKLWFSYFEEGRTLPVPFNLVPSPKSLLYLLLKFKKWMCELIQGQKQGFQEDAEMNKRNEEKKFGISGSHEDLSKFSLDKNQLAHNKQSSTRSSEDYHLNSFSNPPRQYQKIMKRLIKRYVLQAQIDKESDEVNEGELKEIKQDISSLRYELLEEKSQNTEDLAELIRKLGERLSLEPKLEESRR

[10] = target: Short transient receptor potential channel 6 (Mus musculus) (UniProt Q61143); assay: TRPC6 opening by TRPC4 activator hits – cell-based, HEK293, membrane potential dye, duplicate, selectivity assay for TRPC4 activator project, confirmation (AID 434950;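 active = membrane potential signal rise above negative control mean plus 3 SD in both duplicates, also active in the earlier TRPC4 screen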;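 for activation: 0% = buffer only wells and 100% = acetylcholine maximal-effect wells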); conditions: HEK293 TRPC6, membrane potential fluorescence, at 10 µM; activation: active compounds read high; outcome: activation
[11] = target: Short transient receptor potential channel 6 (Mus musculus) (UniProt Q61143); assay: positive modulators of mouse TRPC6 channel – HEK293 cells, membrane potential dye, duplicate, selectivity assay for TRPC4 potentiator project, confirmation (AID 434952;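 active = compound raising the membrane signal above positive-control mean plus 3 SD in both repeats, and a primary screen hit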); conditions: HEK293 TRPC6, membrane potential dye fluorescence, at 10 µM, maximal acetylcholine added after compound; active compounds read high
[12] = target: Short transient receptor potential channel 4 (Mus musculus) (UniProt Q9QUQ5); assay: calcium flux activators in TRPC4/5HT1a cells, counter-screen for TRPC4 activator project, cell-based, second counter screen, HEK293 TRPC4/5HT1a, Fluo-4 (AID 434977;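 active = calcium signal rise above buffer-control mean plus 5 SD in both duplicates, and also a hit in the primary screen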;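 for activation: plate controls were assay buffer for no effect and maximal serotonin response for full effect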); conditions: Fluo-4 calcium flux, at 10 µM; active compounds read high
[13] = serotonin-gated TRPC4 signal block – cell-based, second counter screen, HEK293 TRPC4/5HT1a, Fluo-4, counter-screen for TRPC4 inhibitor project, confirmation (AID 434978;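 active = primary screen active whose calcium signal fell more than 3 SD beyond the full-serotonin control mean in both duplicate plates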;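 note: serotonin given first at submaximal then at maximal dose after compound preincubation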); conditions: Fluo-4 calcium flux, at 10 µM, serotonin added to trigger calcium flux; active compounds read high
[14] = test system: TRPC4 (mouse), co-expressed with 5HT1a in HEK293; assay: enhancement of serotonin-evoked TRPC4 response – cell-based, second counter screen, HEK293 TRPC4/5HT1a, Fluo-4, counter-screen for TRPC4 potentiator project, confirmation (AID 434979;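 active = signal rise over 3 SD above mean of control wells given weak agonist, in both repeats and first screen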); conditions: Fluo-4 calcium flux, at 10 µM, serotonin added at its EC20 dose; active compounds read high
[15] = nonspecific calcium rise without TRPC4 – cell-based, HEK293 mu-opioid receptor line, counter-screen for TRPC4 activator project, confirmation (AID 449723;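 active = hit in primary screen, with calcium signal over 5 SD above buffer well mean in both duplicates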;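 note: counter screen cells carry the mu-opioid receptor alone and lack TRPC4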); conditions: HEK293 mu-opioid cells, Fluo-4 calcium fluorescence, at 10 µM; active compounds read high
[16] = nonspecific potentiation of DAMGO calcium response – cell-based, HEK293 mu-opioid receptor line, counter-screen for TRPC4 allosteric potentiator project, confirmation (AID 449724;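 active = calcium signal rise more than 3 SD above the low-dose agonist control mean, in both duplicate plates and the primary screen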); conditions: HEK293 mu-opioid receptor cells, Fluo-4 calcium flux, at 10 µM, compound added before EC20 DAMGO stimulus; active compounds read high

COc1ccc(C(CNC(=O)c2cccc(NS(=O)(=O)c3ccc(Br)cc3)c2)N(C)C)cc1 (stereo not given)
inactive: outcome [3] | outcome [4] | outcome [5] | outcome [6] | outcome [7] | outcome [8] | outcome [9] | outcome [11] | outcome [13] | outcome [14] | outcome [15] | outcome [16]
active: activation [1] 253% | activation [2] 83% | activation [10] 35% | activation [12] 29.9%

O=C1S/C(=C\c2ccc(N3CCOCC3)o2)C(=O)N1Cc1c(F)cccc1Cl
active: activation [10] 280% | potentiation, percent of control [11] 191%
inactive: outcome [1] | outcome [2] | outcome [3] | outcome [4] | outcome [5] | outcome [6] | outcome [7] | outcome [8] | outcome [9] | outcome [12] | outcome [13] | outcome [14] | outcome [15] | outcome [16]

c1ccc(Cn2nnnc2C(c2cccnc2)N2CCN(C3CCCCC3)CC2)cc1 (stereo not given)
active: activation [1] 115% | activation [10] 47.5% | activation [12] 32.6%
inactive: outcome [2] | outcome [3] | outcome [4] | outcome [5] | outcome [6] | outcome [7] | outcome [8] | outcome [9] | outcome [11] | outcome [13] | outcome [14] | outcome [15] | outcome [16]

COc1ccc(C(CNC(=O)c2ccccc2SC)N(C)C)cc1 (stereo not given)
inactive: outcome [2] | outcome [3] | outcome [4] | outcome [5] | outcome [6] | outcome [7] | outcome [8] | outcome [9] | outcome [11] | outcome [12] | outcome [13] | outcome [14] | outcome [15] | outcome [16]
active: activation [1] 99% | activation [10] 56%

CC1CN(C)C(C)c2c1oc1ccc(N)cc21 (stereo not given)
active: activation [1] 226% | activation [2] 73%
inactive: outcome [3] | outcome [4] | outcome [5] | outcome [6] | outcome [7] | outcome [8] | outcome [9] | outcome [10] | outcome [11] | outcome [12] | outcome [13] | outcome [14] | outcome [15] | outcome [16]

CC(=O)c1c(C)nn(CC(=O)NC2CCCN(Cc3ccc(CC(C)C)cc3)C2)c1C (stereo not given)
inactive: outcome [2] | outcome [3] | outcome [4] | outcome [5] | outcome [6] | outcome [7] | outcome [8] | outcome [9] | outcome [11] | outcome [13] | outcome [14] | outcome [15] | outcome [16]
active: activation [1] 122% | activation [10] 34.5% | activation [12] 50.2%

CNCCOc1ccc(Cl)c(Cl)c1
active: activation [1] 81% | activation [2] 54% | potentiation [3] 44% | potentiation [4] 23% | activation [10] 39.5% | activation [12] 24.9% | potentiation [14] 24%
inactive: outcome [5] | outcome [6] | outcome [7] | outcome [8] | outcome [9] | outcome [11] | outcome [13] | outcome [15] | outcome [16]

CC(C)(C)C(=O)/C=c1\s/c(=C\c2ccc(-c3ccc([N+](=O)[O-])cc3)o2)c(=O)n1CC(=O)NC(N)=O
inactive: outcome [2] | outcome [3] | outcome [5] | outcome [6] | outcome [7] | outcome [8] | outcome [9] | outcome [13]
active: activation [1] 63% | potentiation [4] 36% | activation [10] 534% | potentiation, percent of control [11] 436% | activation [12] 30% | potentiation [14] 14% | activation [15] 68.5% | activation [16] 1220%

CN(C)C(CNC(=O)NC1CCCCC1)c1cccnc1 (stereo not given)
active: activation [1] 79% | activation [2] 98% | activation [10] 29.5%
inactive: outcome [3] | outcome [4] | outcome [5] | outcome [6] | outcome [7] | outcome [8] | outcome [9] | outcome [11] | outcome [12] | outcome [13] | outcome [14] | outcome [15] | outcome [16]

CN(CCc1ccccn1)C(=O)CC1C(=O)NCCN1Cc1cccc(F)c1 (stereo not given)
active: activation [1] 214% | activation [12] 60.9%
inactive: outcome [2] | outcome [3] | outcome [4] | outcome [5] | outcome [6] | outcome [7] | outcome [8] | outcome [9] | outcome [10] | outcome [11] | outcome [13] | outcome [14] | outcome [15] | outcome [16]

Cc1ccc2nc(N(CCCN(C)C)C(=O)c3ccc(S(=O)(=O)N4CCc5ccccc5C4)cc3)sc2c1
active: activation [1] 242% | activation [2] 75% | activation [12] 7.33%
inactive: outcome [3] | outcome [4] | outcome [5] | outcome [6] | outcome [7] | outcome [8] | outcome [9] | outcome [10] | outcome [11] | outcome [13] | outcome [14] | outcome [15] | outcome [16]

Cc1cccc(C(=O)OC2CCCN(C)C2)c1C (stereo not given)
active: activation [1] 76% | activation [10] 60.5% | activation [12] 20%
inactive: outcome [2] | outcome [3] | outcome [4] | outcome [5] | outcome [6] | outcome [7] | outcome [8] | outcome [9] | outcome [11] | outcome [13] | outcome [14] | outcome [15] | outcome [16]

CCOC(=O)C1(CCCc2ccccc2)CCN(Cc2cnn(C)c2)CC1
active: activation [1] 92% | activation [10] 69%
inactive: outcome [2] | outcome [3] | outcome [4] | outcome [5] | outcome [6] | outcome [7] | outcome [8] | outcome [9] | outcome [11] | outcome [12] | outcome [13] | outcome [14] | outcome [15] | outcome [16]

COc1ccc(CNCc2cn(-c3cccc(F)c3)nc2-c2ccc(C)o2)cc1
inactive: outcome [2] | outcome [3] | outcome [4] | outcome [5] | outcome [6] | outcome [7] | outcome [8] | outcome [9] | outcome [10] | outcome [11] | outcome [12] | outcome [13] | outcome [14] | outcome [16]
active: activation [1] 156% | activation [15] 12.4%

N=c1n(Cc2ccccc2)c2ccccc2n1CC(O)COc1ccccc1 (stereo not given)
inactive: outcome [1] | outcome [2] | outcome [3] | outcome [4] | outcome [5] | outcome [6] | outcome [7] | outcome [8] | outcome [9] | outcome [11] | outcome [12] | outcome [13] | outcome [14] | outcome [15] | outcome [16]
active: activation [10] 54%
